# Only some compounds are listed: those with a hit (about 1.6% of all), similar ones and a draw of the others.
# KCNQ2 enhance – potentiators of rat KCNQ2 potassium channel; B-score at 10 µM; CHO-K1 KCNQ2, FluxOR thallium flux fluorescence; stronger effect = higher value; O88943; AID 2239; actives 0.54% (n = 310,000);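 active = fluorescence ratio B-score at least 3 SD of library B-scores, with initial fluorescence B-score within 3 of them, cut at about 5.3 in these data; same plate scores as AID 2156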;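 also: B-score of peak minus minimum over baseline fluorescence ratio after K+ and Tl+ stimulus; positive B-score means potentiation of KCNQ2 with more thallium influx and brighter signal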
# KCNQ2 inh – inhibitors of rat KCNQ2 potassium channel; O88943; CHO-K1 KCNQ2, FluxOR thallium flux, 20 min; stronger effect = lower value; B-score at 10 µM; actives 1.1% (n = 310,000); AID 2156;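 active = fluorescence ratio B-score at most minus 3 library SDs, with starting brightness B-score within 2 library SDs, cut at about -5.5 in these data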
# Active calls of the source: *; i = inactive; . = no result shown.
SMILES,KCNQ2 enhance,KCNQ2 inh
O=C(c1cccnc1)N1N=C(C2CC2)CC1(O)C(F)(F)F (stereo not given),1.6,i
COC(C(=O)N/N=C/c1ccc(OCC(=O)N2CCOCC2)cc1)c1ccccc1 (stereo not given),.,i
CCOc1ccc(N(Cc2cc3ccc(C)cc3[nH]c2=O)S(=O)(=O)c2ccccc2)cc1,.,i
CCCCN(CC)C(=O)c1cccc(Cl)c1,1.7,i
COc1cc(NC2c3ncccc3C(=O)N2Cc2ccco2)cc(OC)c1OC (stereo not given),0.6,i
CC1(C)C(=O)OC(C(=O)c2ccccc2)C(C)(C)C1=O (stereo not given),.,i
CCC1(c2ccc(Cl)cc2)NC(=S)N(c2ccccc2)N1 (stereo not given),11*,i
O=C(NCc1n[nH]c(=O)c2ccccc12)C1CC(=O)N(c2ccccc2)C1 (stereo not given),0.29,i
O=C(NCc1ccccc1Cl)C1(S(=O)(=O)c2ccc(Cl)cc2)CC1,-5.7,-5.7*
CC(=O)c1cc(Cl)ccc1OC(=O)c1ccco1,1.5,i
CN(c1ccccc1C(=O)Nc1cccc([N+](=O)[O-])c1)S(=O)(=O)c1ccccc1,.,i
Cc1[nH]c2ccccc2c1/C=N/NC(=O)c1cc(C(C)C)[nH]n1,0.03,i
Oc1ccccc1OCc1nc2ccccc2s1,.,i
CCOC(=O)C1=C(C)N(c2ccc(OCC)cc2)C(=O)/C1=C\c1ccco1,.,i
O=C(Cc1c(F)cccc1Cl)Nc1ccccc1N1CCCCC1,.,i
O=C(CSc1nnc(-c2ccc3c(c2)OCO3)o1)Nc1ncc(C(F)(F)F)cc1Cl,1.6,i
Cc1ccc(NS(=O)(=O)c2ccc(-c3cnc(C4CC4)o3)cc2)c(C)c1,-5.7,-5.7*
CCn1c(SCc2cccc(C)c2)nnc1-c1ccc(C)cc1,-6,-6*
CCn1nc(C)c(C(=O)Nc2cc(Oc3cc(C)cc(C)c3)cc([N+](=O)[O-])c2)c1C,-5.6,-5.6*
COc1ccccc1CNCC(O)(c1ccc(Cl)cc1)c1ccc(Cl)cc1,.,i
Cc1ccc(O)c(CNc2nc3ccccc3n2C(C)C)c1,.,i
COC(=O)c1cc(NC(=O)c2cccc(C(F)(F)F)c2)c(=O)oc1C,.,i
COc1cc(/C=C(/C(=O)c2cccs2)c2nc3ccccc3[nH]2)cc(OC)c1O,-6.1,-6.1*
CC(C)Oc1ccc(/C(O)=C2/C(=O)C(=O)N(CCN3CCNCC3)C2c2ccc(C(C)C)cc2)cc1 (stereo not given),.,i
CC(C)(C)c1cc(C(=O)Nc2cccc3ccccc23)ccn1,-5.8,-5.8*
SMILES,KCNQ2 enhance,KCNQ2 inh
Cc1cccc(C(=O)OC(C)CN2C(C)CCCC2C)c1 (stereo not given),.,i
O=C(c1ccccc1)c1sc(N2CCCCCC2)nc1-c1ccccc1,-6.2,-6.2*
COc1ccc(C2=NS(=O)(=O)N(C)C(C(=O)NCc3ccc(F)cc3)=C2)cc1OC,0.01,i
CCOC(=O)c1cc2c(=O)n3ccccc3nc2n(CCCOC)c1=NC(=O)C(C)(C)C,1.1,i
Cc1cc(C)n(-c2nc3ccccc3nc2N2CCN(C(=O)c3ccc(F)cc3)CC2)n1,.,i
CCOC(=O)c1cc2c(=O)n3ccccc3nc2n(Cc2ccco2)c1=NC(=O)c1cccnc1,-7.1,-7.1*
O=C(O)c1ccccc1C(=O)NNc1cccc(Cl)n1,.,i
CC(Oc1ccc(F)cc1)C(=O)Nc1ccccc1N1CCCCC1 (stereo not given),-7.7,-7.7*
COc1ccc(CNC(=O)CN=C2NC(=O)C(c3ccccc3)(c3ccccc3)N2)cc1,-6.1,-6.1*
Clc1ccc(C2=C3CCCCn4c(-c5ccccc5)c[n+](c43)C2)cc1,-6.4,-6.4*
CCOC(=O)C1=C(CS(=O)(=O)c2ccc(F)cc2)NC(=O)NC1c1ccc(O)c(O)c1 (stereo not given),0.93,i
CC(C)(C)NC(=O)C12CC3CC(CC(Cl)(C3)C1)C2,2.4,i
NC(=O)c1ccc(Cc2ncc(C(F)(F)F)cc2Cl)s1,.,i
O=c1c2ccccc2nc(SCc2nc3ccccc3s2)n1Cc1ccco1,.,i
CN(C(=O)COc1cc(=O)n(C)c2ccccc12)c1ccc(Cl)cc1,.,i
OC(c1cc(-c2ccc(Cl)cc2)nc2ccccc12)C1CCCCN1 (stereo not given),-7.3,-7.3*
CCN1CCN(C(=O)c2cc(-c3cccnc3)nc3ccc(Br)cc23)CC1,-8.3,-8.3*
CCN1CCN(c2cc3c(nn2)Oc2ccccc2N3C)CC1,1.7,i
Cc1ccc(S(=O)(=O)Cc2cc(F)c([N+](=O)[O-])cc2[N+](=O)[O-])cc1,.,i
CC(C)Cn1c2c(c(O)c(C(=O)Nn3c(Cc4ccccc4)nc4ccccc4c3=O)c1=O)CCCC2,-6.3,-6.3*
COc1ccccc1C1=NOC(Cn2c(NCCCO)nc3c2c(=O)n(C)c(=O)n3C)C1 (stereo not given),0.64,i
COc1ccc(CCNC(=O)c2cc(C(=O)c3cc(C)ccc3O)cn(CCc3ccc(OC)cc3)c2=O)cc1,-7.3,-7.3*
O=C(c1ccccn1)N1N=C2/C(=C/c3ccccc3)CCCC2C1c1ccccc1 (stereo not given),.,i
CCN(CC)CCN(Cc1cc2cc3c(cc2[nH]c1=O)OCCO3)C(=S)NC,.,i
COc1cc(NS(=O)(=O)c2ccc(NC(=S)NC(=O)CC(C)C)cc2)nc(OC)n1,0.64,i
SMILES,KCNQ2 enhance,KCNQ2 inh
COC(=O)c1ccc(COC(=O)c2ccc(N(C)C)cc2)cc1,.,i
CC(C)(C)NC(=O)c1ccc2c(c1)N(CC(=O)N1CCCCC1)C(=O)C(C)(C)O2,0.93,i
CN(C)N1C(N)=C(C#N)C(c2cccnc2)C2=C1CCCC2=O (stereo not given),.,i
COc1cccc2sc3ccc(C#CC4(O)CCCCC4)cc3c(=O)c12,-6.7,-6.7*
Clc1cccc(-c2nnc(SC/C=C/c3ccccc3)n2Cc2ccco2)c1,-8.3,-8.3*
Nc1c(Cl)cc(-c2csc(N3CCCC3c3nc4cc(Cl)c(Cl)cc4n3CCCO)n2)cc1Cl (stereo not given),.,i
CSc1ncccc1C(=O)Nc1nccs1,0.04,i
CC(C)(C#CC(O)(c1ccccc1)c1ccccc1)N1CCCC1,.,i
CCOc1ccccc1C(=O)NC(C)c1ccc2c(c1)OCO2 (stereo not given),2.7,i
CCN(CC)CCSc1nnc2c3ccccc3n(CCc3ccccc3)c2n1,.,i
COc1ccc(S(=O)(=O)N2CCCCC2)cc1NC(=O)C1COc2ccccc2O1 (stereo not given),.,i
Cc1ccc(SCCNC(=O)/C=C/c2ccc([N+](=O)[O-])cc2)cc1,6.2*,i
CCOc1ccc(N=C2NC(=O)S/C2=C\c2ccc(N(C)C)cc2)cc1,0.46,i
CCOC(=O)C1=C(C)NC(C)=C(C(=O)OCC)C1c1ccccc1/C=C/C(=O)OC(C)(C)C,-6.7,-6.7*
Cc1ccc(-c2cc(-c3ccccc3)[nH]c(=S)c2C#N)cc1,4.9,i
COc1cccc(C(=O)NN/C(C)=C/C(=O)C(F)(F)C(F)(F)C(F)(F)F)c1,8.5*,i
CCSc1nc(-c2cccs2)nc2ccccc12,.,i
COCCn1cc(C(=O)N2CCCC(C)C2)c2c3ccccc3n(C)c2c1=O (stereo not given),-6.6,-6.6*
C/C(CC(=O)Nc1cccc(F)c1)=N\NC(=O)c1ccncc1,0.51,i

# Bioassay records as filed in PubChem BioAssay.
